In PubChem BioAssay (NCATS) one finds Potency data, which are given here for twelve compounds.

Where “and” joins values, the source holds several entries; their conditions need not be identical. Identical values can stand only once. Results filed as inconclusive are left out. Calls of active or inactive are those of the source. Unless noted, the call rests on the fitted dose curve; in most records, active means well fitted curve in the direction sought with a large enough effect; inconclusive means small, poorly fitted or top-dose-only effect, or another doubt; inactive means no such curve, though single readings can be large; an effect the other way counts as inactive or inconclusive.

The target in test [1] is Cytochrome P450 2D6 (Homo sapiens) (UniProt P10635). The test is described as follows: Cytochrome P450 family 2 subfamily D member 6 (CYP2D6) small molecule antagonists: luciferase biochemical (cell-free) qHTS assay (AID 1645840; active means well fitted curve in the direction sought with a large enough effect in the repeat runs; an effect the other way counts as inactive or inconclusive; further: nearly all actives have a fitted effect of over 55% in size; further: potency means the concentration at half of the fitted maximal effect). Put shortly: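 P450-Glo CYP2D6 system: proluciferin substrate converted by enzyme to luciferin, read by luminescence proportional to activity. Enzyme-substrate mix with compound 10 min at room temperature, then NADPH regeneration 1 h before detection reagent.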

The target of a further test is Papain (Carica papaya) (UniProt P00784). The test is described as follows: Primary qHTS assay for inhibitors of the protease papain (AID 1645873).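 Further: papain turnover of Z-FR-AMC read as the AMC fluorescence gain over 10 min; series mostly up to about 50 µM.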
The target in test [2] is Cytochrome P450 2C9 (Homo sapiens) (UniProt P11712). The test is described as follows: Cytochrome P450 family 2 subfamily C member 9 (CYP2C9) small molecule antagonists: luciferase biochemical (cell-free) qHTS assay (AID 1645842; active means well fitted curve in the direction sought with a large enough effect in the repeat runs; an effect the other way counts as inactive or inconclusive; further: nearly all actives have a fitted effect of over 55% in size; further: potency means the concentration at half of the fitted maximal effect). In a few lines:
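P450-Glo CYP2C9 system: proluciferin substrate with enzyme in mix containing 0.4% BSA, 10 min at room temperature, then NADPH regeneration solution added and incubated 1 h at 37C. Detection reagent stopped reaction; luminescence read after 20 min as RLU.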

Test [3] is described as follows: Primary qHTS for inhibitors of nuclear receptor binding SET domain protein 2 (NSD2) in an isogenic RCH-ACV NSD2 p.E1099K mutant (9B) (AID 1645876). Further: nearly all actives have a fitted effect of over 70% in size. Further: potency means the concentration at half of the fitted maximal effect.
The nature of test [4]: Primary qHTS for inhibitors of nuclear receptor binding SET domain protein 2 (NSD2) in an RCH-ACV wild type WT cells (2C) (AID 1645877). Further: nearly all actives have a fitted effect of over 70% in size. Further: potency means the concentration at half of the fitted maximal effect.
Test [5] concerns the target Rap guanine nucleotide exchange factor 3 (Homo sapiens) (UniProt O95398). The test is described as follows: Confirmatory qHTS for agonist of cAMP-regulated guanine nucleotide exchange factor 3 (EPAC1) (AID 1645881).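 Further: EPAC1 catalysed release of BODIPY-GDP from Rap1B seen as fluorescence loss; nearly all actives have a fitted effect of over 75% in size.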
For test [6], the target named is Rap guanine nucleotide exchange factor 4 (Homo sapiens) (UniProt Q8WZA2). The test is described as follows: Confirmatory qHTS for agonist of cAMP-regulated guanine nucleotide exchange factor 4 (EPAC2) (AID 1645884).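 Further: nucleotide exchange releases bodipy-GDP from Rap1 and this lowers its fluorescence; nearly all actives have a fitted effect of over 65% in size.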
Test [7] addresses Rap guanine nucleotide exchange factor 3 (Homo sapiens) (UniProt O95398). Put plainly: Confirmatory qHTS for antagonist of cAMP-regulated guanine nucleotide exchange factor 3 (EPAC1) (AID 1645880). Further: nearly all actives have a fitted effect of over 55% in size. Put shortly: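 Released BODIPY-GDP fluoresces less than Rap1-bound BODIPY-GDP; the signal is followed at 480/540 nm at 5-min intervals over 30 min, after 5 min at room temperature. Reactions contain 100 nM EPAC1, 250 nM RAP1B-BODIPY-GDP and 50 uM GDP; results are normalized to ATA and DMSO.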

Cytochrome P450 2C9 (Homo sapiens), sequence (P11712 whole entry, looked up): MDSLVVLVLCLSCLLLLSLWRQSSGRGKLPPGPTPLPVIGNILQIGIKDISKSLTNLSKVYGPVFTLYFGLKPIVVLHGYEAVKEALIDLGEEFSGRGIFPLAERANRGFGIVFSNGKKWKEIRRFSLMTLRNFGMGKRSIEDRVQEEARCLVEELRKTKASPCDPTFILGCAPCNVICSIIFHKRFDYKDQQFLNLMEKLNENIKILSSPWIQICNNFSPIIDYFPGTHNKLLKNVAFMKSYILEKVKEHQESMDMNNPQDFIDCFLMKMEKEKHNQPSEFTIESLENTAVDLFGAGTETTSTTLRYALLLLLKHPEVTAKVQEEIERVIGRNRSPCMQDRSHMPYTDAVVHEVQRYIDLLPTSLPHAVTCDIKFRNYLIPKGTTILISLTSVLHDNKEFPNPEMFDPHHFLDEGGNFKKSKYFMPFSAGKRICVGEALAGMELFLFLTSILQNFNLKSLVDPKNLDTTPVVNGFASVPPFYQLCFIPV
Rap guanine nucleotide exchange factor 3 (Homo sapiens), sequence (O95398 whole entry, looked up): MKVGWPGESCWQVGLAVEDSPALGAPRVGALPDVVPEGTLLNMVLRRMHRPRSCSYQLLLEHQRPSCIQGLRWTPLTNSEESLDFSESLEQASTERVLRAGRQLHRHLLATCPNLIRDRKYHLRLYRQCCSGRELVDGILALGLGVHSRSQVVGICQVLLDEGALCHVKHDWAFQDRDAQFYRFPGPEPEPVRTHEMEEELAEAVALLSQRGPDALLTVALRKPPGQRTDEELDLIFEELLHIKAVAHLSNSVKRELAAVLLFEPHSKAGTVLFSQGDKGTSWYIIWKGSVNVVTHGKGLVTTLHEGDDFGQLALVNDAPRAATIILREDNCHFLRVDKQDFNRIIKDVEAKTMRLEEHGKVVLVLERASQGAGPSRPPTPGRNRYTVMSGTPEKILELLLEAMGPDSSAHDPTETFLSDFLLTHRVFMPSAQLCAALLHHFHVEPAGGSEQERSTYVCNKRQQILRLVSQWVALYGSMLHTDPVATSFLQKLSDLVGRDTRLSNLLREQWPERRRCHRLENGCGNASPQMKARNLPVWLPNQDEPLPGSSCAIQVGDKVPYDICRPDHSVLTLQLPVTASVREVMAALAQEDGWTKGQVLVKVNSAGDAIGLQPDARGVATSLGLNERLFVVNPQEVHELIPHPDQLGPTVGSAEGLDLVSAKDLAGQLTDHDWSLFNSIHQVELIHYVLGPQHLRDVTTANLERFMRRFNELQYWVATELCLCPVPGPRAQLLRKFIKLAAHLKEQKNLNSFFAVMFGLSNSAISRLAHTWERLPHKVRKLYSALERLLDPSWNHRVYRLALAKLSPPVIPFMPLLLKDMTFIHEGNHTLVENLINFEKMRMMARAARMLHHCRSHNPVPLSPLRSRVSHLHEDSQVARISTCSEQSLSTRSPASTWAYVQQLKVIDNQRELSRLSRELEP
Papain (Carica papaya), sequence (P00784 whole entry, looked up): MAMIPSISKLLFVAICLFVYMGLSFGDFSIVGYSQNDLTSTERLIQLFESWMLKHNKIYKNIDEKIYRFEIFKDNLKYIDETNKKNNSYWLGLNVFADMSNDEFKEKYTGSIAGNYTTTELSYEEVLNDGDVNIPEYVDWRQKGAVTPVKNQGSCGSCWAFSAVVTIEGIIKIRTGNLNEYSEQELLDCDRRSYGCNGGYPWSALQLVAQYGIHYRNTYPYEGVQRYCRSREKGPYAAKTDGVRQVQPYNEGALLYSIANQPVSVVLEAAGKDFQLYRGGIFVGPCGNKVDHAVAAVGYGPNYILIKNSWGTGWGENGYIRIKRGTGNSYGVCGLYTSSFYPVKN
Cytochrome P450 2D6 (Homo sapiens), sequence (P10635 whole entry, looked up): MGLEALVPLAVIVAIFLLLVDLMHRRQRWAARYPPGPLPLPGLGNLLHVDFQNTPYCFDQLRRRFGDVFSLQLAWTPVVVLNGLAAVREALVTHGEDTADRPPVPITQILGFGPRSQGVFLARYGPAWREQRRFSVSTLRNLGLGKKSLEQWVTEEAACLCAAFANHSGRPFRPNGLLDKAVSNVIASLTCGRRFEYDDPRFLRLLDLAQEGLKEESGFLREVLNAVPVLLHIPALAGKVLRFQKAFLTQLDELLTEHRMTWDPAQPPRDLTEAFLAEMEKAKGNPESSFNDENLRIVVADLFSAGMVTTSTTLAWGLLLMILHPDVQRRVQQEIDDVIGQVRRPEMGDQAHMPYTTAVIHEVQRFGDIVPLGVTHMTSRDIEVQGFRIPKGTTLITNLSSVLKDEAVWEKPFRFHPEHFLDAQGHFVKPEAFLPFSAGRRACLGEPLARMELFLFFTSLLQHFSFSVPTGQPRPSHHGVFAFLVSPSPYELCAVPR
Rap guanine nucleotide exchange factor 4 (Homo sapiens), sequence (Q8WZA2 whole entry, looked up): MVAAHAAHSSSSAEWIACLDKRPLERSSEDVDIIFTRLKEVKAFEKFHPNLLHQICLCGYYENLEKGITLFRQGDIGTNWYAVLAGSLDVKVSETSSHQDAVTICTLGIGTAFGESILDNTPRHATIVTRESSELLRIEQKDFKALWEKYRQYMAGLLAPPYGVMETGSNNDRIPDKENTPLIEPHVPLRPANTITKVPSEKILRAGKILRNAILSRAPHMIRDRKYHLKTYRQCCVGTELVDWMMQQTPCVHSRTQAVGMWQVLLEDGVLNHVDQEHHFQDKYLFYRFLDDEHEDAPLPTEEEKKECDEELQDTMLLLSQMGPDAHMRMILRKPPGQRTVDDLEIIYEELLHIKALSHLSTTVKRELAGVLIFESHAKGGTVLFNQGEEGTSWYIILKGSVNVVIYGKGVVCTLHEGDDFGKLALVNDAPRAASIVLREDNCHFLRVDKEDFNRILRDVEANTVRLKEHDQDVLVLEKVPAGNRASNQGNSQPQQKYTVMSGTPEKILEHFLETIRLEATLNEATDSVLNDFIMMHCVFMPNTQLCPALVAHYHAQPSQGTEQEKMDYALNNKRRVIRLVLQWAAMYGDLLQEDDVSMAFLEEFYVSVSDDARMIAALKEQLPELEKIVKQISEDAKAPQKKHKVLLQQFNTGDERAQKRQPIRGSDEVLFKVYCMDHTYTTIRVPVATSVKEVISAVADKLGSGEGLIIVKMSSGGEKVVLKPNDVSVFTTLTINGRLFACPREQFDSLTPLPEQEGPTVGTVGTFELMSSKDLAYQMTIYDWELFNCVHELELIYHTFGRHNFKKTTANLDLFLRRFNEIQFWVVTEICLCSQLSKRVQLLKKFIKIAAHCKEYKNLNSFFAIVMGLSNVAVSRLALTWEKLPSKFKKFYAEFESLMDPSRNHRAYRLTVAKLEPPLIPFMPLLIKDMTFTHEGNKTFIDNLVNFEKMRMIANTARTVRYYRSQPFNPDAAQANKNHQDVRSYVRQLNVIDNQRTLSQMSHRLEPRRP

As to `CC1=C(CC(=O)O)c2cc(F)ccc2/C1=C\c1ccc(S(C)=O)cc1` (stereo not drawn), the Potency result (in test [1]; with Papain (Carica papaya)) was “inactive” in each case.
For `C[C@@H](O)[C@H](N)C(=O)O`, the Potency result in test [1], in test [2], in test [3] and in test [4] was “inactive” in each case.
Regarding `COc1ccc2cc1Oc1ccc(cc1)C[C@H]1c3c(cc4c(c3Oc3cc5c(cc3OC)CCN(C)[C@@H]5C2)OCO4)CCN1C`, the Potency in test [1] is 17.4 µM (active); in test [3], 8.41 µM (active) and 9.16 µM (active).
Take `COc1ccccc1O`: the Potency entry in test [1] and in test [2] was “inactive” each time. The Potency in test [4] was 39 µM (active).
In the case of `CC1=C(/C=C/C(C)=C/C=C/C(C)=C/C(=O)O)C(C)(C)CCC1`, the Potency result (in test [1]; with Papain (Carica papaya)) was “inactive” each time. The Potency in test [3] is 21.1 µM (active).
With `CC/C=C(\C(=O)N[C@@H]1C(=O)N2C(C(=O)OCOC(=O)C(C)(C)C)=C(COC(N)=O)CS[C@H]12)c1csc(N)n1`, the Potency entry in test [1], in test [3] and in test [4] was “inactive” throughout. For the same compound, the Potency in test [2] is 15.5 µM (active).
For the compound `CC(=O)OCC(=O)[C@@]1(O)CC[C@H]2[C@@H]3CCC4=CC(=O)CC[C@]4(C)[C@H]3C(=O)C[C@@]21C`, the Potency in test [1] was 3.89 µM (active). The Potency entry (in the test with Papain (Carica papaya); in test [3]; in test [4]) was “inactive” each time.
Take `CC1=C(CC(=O)O)c2cc(F)ccc2/C1=C\c1ccc(S(C)(=O)=O)cc1`: the Potency entry (in test [1]; in the test with Papain (Carica papaya)) was “inactive” each time.
Turning to `Cc1c(Cl)cccc1Nc1ccccc1C(=O)O`, the Potency result in test [1], in test [5] and in test [6] was “inactive” in each case.
Take `NS(=O)(=O)c1cc2c(cc1C(F)(F)F)NC(Cc1ccccc1)NS2(=O)=O` (stereo not drawn): the Potency result in test [1], in test [2], in test [3] and in test [4] was “inactive” throughout.
For the compound `CCOC(CN1CCN(CC(C)C(=O)c2ccccc2)CC1)c1ccccc1` (stereo not drawn), the Potency in test [1] is 0.0952 µM (active). In addition, the Potency result in test [3] was “inactive”.
For `O=C1Nc2ccc(Cl)cc2[C@@](C#CC2CC2)(C(F)(F)F)O1`, the Potency was 27.5 µM (active) in test [1], 17.4 µM (active) in test [2] and 18.6 µM (active) in test [3]. For the same compound, the Potency entry in test [7] and in test [5] was “inactive” throughout.
